Source: PubChem BioAssay (National Center for Advancing Translational Sciences (NCATS))
Rows were chosen to be rich in hits. Some 0.95% of all compounds tested hit in one or more screens of this group.
LmPK inh: qHTS Assay for Inhibitors of Leishmania Mexicana Pyruvate Kinase (LmPK) | Q27686 | purified LmPK, Kinase-Glo ATP luminescence, 1 h | Potency, µM (series often up to 57.5 µM), most hits filed as inhibitors | actives 0.37% (n = 290,000) | AID 1721, 2009
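Screened at intermediate enzyme activity to detect both inhibitors and activators: LmPK at 0.1 nM, with a 0.5 nM enzyme column as activation reference. PEP 0.5 mM, ADP 0.1 mM; ATP detected by luminescence after 1 h.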
TbPYK inhibitor: qHTS of Trypanosoma Brucei Inhibitors. pyruvate kinase (Trypanosoma brucei), Q57TT1. TbPYK enzyme, Kinase-Glo Plus ATP luminescence, 45 min. Potency, µM (highest dose often 76.8 µM), most hits filed as inhibitors. actives 0.12% (n = 410,000). AID 624173, 2012; also: nearly all actives have a fitted effect of over 50% in size
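T. brucei PYK with substrate was exposed to pin-transferred compounds across a concentration series, then started with 130 uM ADP (final). After 45 min at room temperature, Kinase-Glo Plus luminescence was read, normalized and curve-fitted.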
RE007 growth inh: qHTS Assay for Inhibitors of the HIV-1 protein Vpr. S. pombe RE007 Vpr strain, BacTiter-Glo ATP luminescence, 24 h. actives 0.21% (n = 360,000). Potency, µM (highest dose often 92.2 µM), actives largely listed as inhibitors; active = well fitted falling curve with a large enough effect; inconclusive = small, poorly fitted or top-dose-only effect; inactive = no such curve, though single readings can be large or run the other way; also: nearly all actives have a fitted effect of over 50% in size
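Fission yeast strain RE007, carrying one chromosomally integrated HIV-1 vpr copy, was seeded at OD 0.01 in PMG+AL medium with 23 nL pinned compound. After 24 h at 30 °C and 99% humidity, viability was read by BacTiter-Glo luminescence.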
Giardia FBPA inh-1: qHTS Assay for Inhibitors of Fructose-1,6-bisphosphate Aldolase from Giardia Lamblia; AID 2451, 2010; actives 0.71% (n = 290,000); purified Giardia FBPA; Potency, µM (top dose mostly 59.6 µM), hits mostly inhibitors; A8B2U2; also: nearly all actives have a fitted effect of over 55% in size
Target sequence (A8B2U2 whole entry, looked up): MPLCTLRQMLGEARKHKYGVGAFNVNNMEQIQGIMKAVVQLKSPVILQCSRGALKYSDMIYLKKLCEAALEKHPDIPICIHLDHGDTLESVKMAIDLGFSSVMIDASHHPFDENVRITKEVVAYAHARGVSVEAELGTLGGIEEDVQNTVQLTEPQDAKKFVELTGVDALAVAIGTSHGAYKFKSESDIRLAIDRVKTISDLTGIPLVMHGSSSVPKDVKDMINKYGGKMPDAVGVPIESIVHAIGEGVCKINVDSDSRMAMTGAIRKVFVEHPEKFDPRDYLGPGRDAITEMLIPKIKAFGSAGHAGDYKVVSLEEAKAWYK
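40 nM FBPA preincubated 10 min at RT with compound (up to 57.5 uM final), then substrate plus GAPDH/TPI/NAD/arsenate coupling and diaphorase/resazurin added. Fluorescence read after 20 min at RT, 525/598 nm.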
Giardia growth: qHTS Assay for Inhibitors of Fructose-1,6-bisphosphate Aldolase from Giardia Lamblia: Giardia lamblia growth inhibition; shares compounds with Giardia FBPA inh-1; Giardia lamblia trophozoite growth inhibition; Potency, µM (highest dose often 57.5 µM), usual class: inhibitors; actives 5% (n = 1,500); AID 2785, 2010;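 also: trophozoites exposed to compound for 48 h at 37 °C; nearly all actives have a fitted effect of over 70% in size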
Mammalian tox: qHTS Assay for Inhibitors of Fructose-1,6-bisphosphate Aldolase from Giardia Lamblia: Mammalian cellular toxicity; shares compounds with Giardia FBPA inh-1; mammalian cell viability counter-screen, qHTS; Potency, µM (titrated, usually from 57.5 µM), hits mostly inhibitors; actives 4% (n = 1,500); AID 2786, 2010;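 also: Chinese hamster ovary cells used as mammalian cytotoxicity surrogate; viability measured as cellular ATP by luminescence; compound exposure lasted 48 h before reading; nearly all actives have a fitted effect of over 60% in size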
Giardia FBPA inh-2: qHTS Assay for Inhibitors of Fructose-1,6-bisphosphate Aldolase from Giardia Lamblia: Primary screen confirmation; shares compounds with Giardia FBPA inh-1; actives 5% (n = 1,500); Potency, µM (top dose mostly 57.5 µM), most hits filed as inhibitors; purified Giardia aldolase enzyme activity, qHTS; also: nearly all actives have a fitted effect of over 45% in size
Rabbit aldolase: qHTS Assay for Inhibitors of Fructose-1,6-bisphosphate Aldolase from Giardia Lamblia: Rabbit FBPA Selectivity; shares compounds with Giardia FBPA inh-1; Rabbit muscle FBPA enzyme inhibition, selectivity counter-screen; Potency, µM (doses to about 57.5 µM), most hits filed as inhibitors; actives 4% (n = 1,500); AID 2794, 2010; also: nearly all actives have a fitted effect of over 60% in size
GAPDH counter: qHTS Assay for Inhibitors of Fructose-1,6-bisphosphate Aldolase from Giardia Lamblia: Coupling assay counterscreen confirmation; AID 2795, 2010; Potency, µM (top dose mostly 57.5 µM), most hits filed as inhibitors; shares compounds with Giardia FBPA inh-1; actives 6% (n = 1,500); GAPDH coupling enzyme counterscreen, biochemical, qHTS; also: nearly all actives have a fitted effect of over 55% in size
Of the large screens only hits and unclear results are named; the others gave an inactive call (follow-up assays come after a bar, where shown); [ ] = another dose, or the depositor's remark. Unless noted, calls follow the shape of the dose curve; as a rule, active = well fitted curve in the direction sought with a large enough effect; inconclusive = small, poorly fitted or top-dose-only effect, or another doubt; inactive = no such curve, though single readings can be large; an effect the other way counts as inactive or inconclusive.

CC(C)C[C@@H](CN1CCC[C@H]1CN1C(=O)C(=O)NC[C@@H]1Cc1ccc(O)cc1)N1C[C@H](Cc2ccc(O)cc2)N(CC2CCCCCC2)C(=O)C1=O	none (no result: LmPK inh, Giardia FBPA inh-1)
CCN1CCN(C(=S)c2ccc(OC)cc2)CC1	Giardia FBPA inh-1 4.5µM | Giardia growth inactive | Mammalian tox inactive | Giardia FBPA inh-2 inactive | Rabbit aldolase inactive | GAPDH counter inactive
COc1ccc2[nH]c(=S)[nH]c2c1	Giardia FBPA inh-1 7.1µM | Giardia growth inactive[10.4 µM] | Mammalian tox inactive | Giardia FBPA inh-2 inactive | Rabbit aldolase inactive | GAPDH counter inactive
COc1cccc(C(=O)NCC(=O)OCC(=O)Nc2cc(OC)c([N+](=O)[O-])cc2C)c1	none
CCc1nn2c(=O)cc(COc3ccc(/C=C(\C#N)C(=O)Nc4ccc(C)cc4)cc3)nc2s1	none (no result: LmPK inh, RE007 growth inh, Giardia FBPA inh-1)
Cc1nc(NC(=O)CN2CCOCC2)sc1C(=O)N(C)C	Giardia FBPA inh-1 inconclusive
Oc1ccc(-c2cn3c(n2)SCC3)cc1O	LmPK inh inconclusive, TbPYK inhibitor inconclusive, Giardia FBPA inh-1 18µM | Giardia growth inactive[10.4 µM] | Mammalian tox inactive | Giardia FBPA inh-2 inconclusive | Rabbit aldolase inconclusive | GAPDH counter inactive
CCCn1c(=O)c(C(=O)Nc2ncccc2O)c(O)c2ccccc21	Giardia FBPA inh-1 inconclusive
CON/C=N/C(=S)Nc1ncc(C(F)(F)F)cc1Cl	RE007 growth inh inconclusive, Giardia FBPA inh-1 6.3µM | Giardia growth inconclusive | Mammalian tox inactive | Giardia FBPA inh-2 inactive | Rabbit aldolase inactive | GAPDH counter inactive
CC[C@@]1(c2ccccc2)NC(=O)NC1=O	none (no result: LmPK inh, TbPYK inhibitor, RE007 growth inh)
S=c1[nH]nc(CCCc2n[nH]c(=S)o2)o1	TbPYK inhibitor inconclusive, Giardia FBPA inh-1 0.5µM | Giardia growth inactive | Mammalian tox inactive | Giardia FBPA inh-2 inconclusive | Rabbit aldolase inactive | GAPDH counter inactive
Cc1ccc2c(c1)COc1c3ccc(C(=O)N4CCCCC4)cc3nn1-2	none
COc1cc(CNC(C)(C)CO)ccc1OCC(=O)NC(C)(C)C	none
CCOc1ccc(C(=S)N2CCN(C)CC2)cc1	TbPYK inhibitor inconclusive, Giardia FBPA inh-1 18µM | Giardia growth inactive | Mammalian tox inactive | Giardia FBPA inh-2 inactive | Rabbit aldolase inactive | GAPDH counter inactive
COC(=O)/C=C1\S/C(=N\N=C\CC(=O)OC)NC1=O	Giardia FBPA inh-1 16µM | Giardia growth inactive | Mammalian tox inactive | Giardia FBPA inh-2 inactive | Rabbit aldolase inactive | GAPDH counter inactive
CC(=O)Nc1cc(OC(C)=O)c2nonc2c1OC(C)=O	Giardia FBPA inh-1 0.045µM | Giardia growth inconclusive | Mammalian tox 16µM | Giardia FBPA inh-2 3.5µM | Rabbit aldolase 4.5µM | GAPDH counter 2µM
COc1ccc(-c2cc(=O)c3cc(OC)ccc3[nH]2)cc1	LmPK inh inconclusive
c1ccc(-c2cccc(-c3ccccn3)n2)nc1	RE007 growth inh inconclusive, Giardia FBPA inh-1 7.9µM | Giardia growth inconclusive | Mammalian tox 1.3µM | Giardia FBPA inh-2 inactive | Rabbit aldolase inactive | GAPDH counter inactive
Cc1cc(C)c(NC(=O)CCN2CCCCC2)c(C)c1	none (no result: LmPK inh, RE007 growth inh, Giardia FBPA inh-1)
COc1cc(-c2nc(S(=O)(=O)c3ccc(C)cc3)c(N3CCOCC3)o2)cc(OC)c1OC	Giardia FBPA inh-1 35µM | Giardia growth inconclusive | Mammalian tox inactive | Giardia FBPA inh-2 inactive | Rabbit aldolase inactive | GAPDH counter inactive
N#CC1=C(N)C(C#N)(C#N)C(c2cccnc2)C2CC(c3ccccc3)CC=C12 (stereo unspecified)	none
